The campaign covered roughly 310,000 compounds. About 14,000 (4.5%) showed an effect of 50% or more. Effects have a minus sign here. Shown is part of a subset that was picked to be rich in strong results.
Each compound was assayed against human ether-à-go-go-related gene (hERG) potassium channel (human, UniProt Q12809) (assay: primary screen, population patch clamp on CHO cells stably expressing hERG; higher = less effect of the substance).
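Further: peak tail current of the secondary pulse compared with the same well before compound.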

Chain of human ether-à-go-go-related gene (hERG) potassium channel (Q12809 whole entry, looked up): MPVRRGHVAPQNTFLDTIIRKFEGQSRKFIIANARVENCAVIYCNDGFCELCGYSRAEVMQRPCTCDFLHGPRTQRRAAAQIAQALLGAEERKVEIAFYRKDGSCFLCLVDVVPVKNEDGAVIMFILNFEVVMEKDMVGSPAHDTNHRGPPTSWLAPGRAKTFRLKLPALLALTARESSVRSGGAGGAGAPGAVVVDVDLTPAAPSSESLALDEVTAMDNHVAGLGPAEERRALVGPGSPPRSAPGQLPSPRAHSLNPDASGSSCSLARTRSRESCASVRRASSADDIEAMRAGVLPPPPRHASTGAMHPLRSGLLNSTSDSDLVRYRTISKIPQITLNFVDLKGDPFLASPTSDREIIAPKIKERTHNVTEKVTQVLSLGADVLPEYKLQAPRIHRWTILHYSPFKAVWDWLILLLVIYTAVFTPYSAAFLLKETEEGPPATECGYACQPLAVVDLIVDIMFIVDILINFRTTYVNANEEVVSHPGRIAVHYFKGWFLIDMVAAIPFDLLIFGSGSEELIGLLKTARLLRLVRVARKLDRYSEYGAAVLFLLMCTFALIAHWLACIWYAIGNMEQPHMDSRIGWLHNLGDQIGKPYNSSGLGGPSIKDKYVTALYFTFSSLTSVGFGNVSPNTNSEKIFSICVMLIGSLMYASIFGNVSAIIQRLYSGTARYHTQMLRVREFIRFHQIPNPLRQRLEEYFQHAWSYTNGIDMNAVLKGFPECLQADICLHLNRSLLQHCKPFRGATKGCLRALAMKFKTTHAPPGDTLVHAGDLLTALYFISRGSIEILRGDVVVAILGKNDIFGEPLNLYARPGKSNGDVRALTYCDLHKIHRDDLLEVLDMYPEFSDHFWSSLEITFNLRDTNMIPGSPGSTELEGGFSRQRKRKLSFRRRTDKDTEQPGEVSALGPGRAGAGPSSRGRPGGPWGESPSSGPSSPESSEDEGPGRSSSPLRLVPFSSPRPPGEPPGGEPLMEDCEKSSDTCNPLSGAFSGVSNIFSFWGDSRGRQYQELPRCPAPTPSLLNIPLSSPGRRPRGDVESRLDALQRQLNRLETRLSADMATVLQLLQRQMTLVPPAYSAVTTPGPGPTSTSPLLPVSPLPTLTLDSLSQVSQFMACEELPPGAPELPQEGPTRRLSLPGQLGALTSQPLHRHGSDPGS

Compound | hERG current change (%, negative = inhibition) at 10uM [%]
COC(=O)C1=C(C)N(c2ccc(C)c(C)c2)/C(=C/c2cccs2)C1=O | -17.7
CCN(CC)S(=O)(=O)c1ccc2c(c1)c(=O)c(C(=O)NCCN(C)CCc1ccccc1)cn2C | -67.1
COc1cc(/C=C(/NC(=O)c2ccccc2)C(=O)N2CCOCC2)c([N+](=O)[O-])cc1OC | -3.92
COc1cc2ccccc2cc1C(=O)NNC(=O)c1ccccc1O | 7.31
CN(C(=O)Cn1c(=O)oc2ccccc21)C1CCCCC1 | -1.73
COc1ccccc1N1CCN(Cc2nc(N)nc(Nc3ccc(C)cc3)n2)CC1 | -50.3
O=c1[nH]nc(Cc2ccc([N+](=O)[O-])cc2)c2ccccc12 | -70.2
CN1CCN(NC(=O)/C=C/c2cccc(Cl)c2)CC1 | -6.09
OCCC1CN(Cc2cn[nH]c2C2CCCCC2)CCN1Cc1ccccc1 (centres unmarked) | 0.824
CCCc1nc2oc3c(OCC)ncnc3c2c2c1COC(C)(C)C2 | -13.2
O=C(c1cc([N+](=O)[O-])ccc1N1CCOCC1)N1CCN(c2ccccc2)CC1 | -32.3
COc1ccc(-n2nc(C(=O)NCC(=O)NCCCN3CCOCC3)c3ccccc3c2=O)cc1 | 3.4
CCn1nc(C(=O)NNC(=O)COc2ccc(OC)cc2)c2ccccc2c1=O | -23.4
CCOC(=O)c1c(NC=O)sc2c1CCC2 | -2.89
O=C(COc1cccc2c1CCN(Cc1ccccc1)C2=O)NCc1ccco1 | -70.3
O=C(Nc1ccccc1O)c1cccc(S(=O)(=O)N2CCOCC2)c1 | 17.7
COc1ccccc1-c1coc2c(CN3CCCC(C)C3)c(O)ccc2c1=O (centres unmarked) | -2.44
Cc1cc(C)n2cc(CSc3nnc(-c4ccccc4)o3)nc2n1 | -38.3
Cn1c(C(=O)NCCCN2CCCCC2)cc2sccc21 | -49
Cc1cccc(-c2cccc(NC(=O)C3CCCN(C(=O)c4ocnc4C)C3)c2)c1 (centres unmarked) | -53
Cl.O=C(c1ccco1)N1CCN(CCCCOc2cccc3ccccc23)CC1 | -62.4
COc1cc(CO)cc(-c2cc(CO)cc(OC)c2OC)c1OC | 10.3
CC(C)C1OC2(C)OC(=N)C1(C#N)C(C#N)(C#N)C2c1ccccc1 (centres unmarked) | 2.05
COc1cc2c(=O)n(CC3CCCO3)c(=O)n(CC(=O)Nc3ccccc3)c2cc1OC (centres unmarked) | -2.85
CCOC(=O)c1ccc(NS(=O)(=O)c2c(C)nc3sccn3c2=O)cc1 | 1.63
O=C(CSc1nc2c(c(=O)n1-c1ccc(Cl)cc1)SCC2)NCc1ccco1 | -19.4
